# Test results from PubChem BioAssay (NCATS).
# “And” between values parts separate entries of the source, which are not always exact repeats. Identical values can stand only once. Results filed as inconclusive are left out. The source holds several records for some structures; these can differ, active in one and inactive in another. Unmarked numbers belong to inactive results. The source made the active and inactive calls. The call rests on the fitted dose curve; in most records, active means well fitted inhibition curve with a large enough effect; inconclusive means small, poorly fitted or top-dose-only effect; inactive means flat fitted curve, though single readings scatter.
# How the values were obtained:
# [1] = Drug repurposing screens with cells derived from glioblastoma tumor samples (AID 1345199); conditions: GBM patient neurospheres viability, ATP luminescence, 48 h; further: nearly all actives have a fitted effect of over 40% in size
# In short: (§1)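 Primary testing used CD133+ neurospheres from four GBM patients, seven concentrations, 48 h exposure and ATP-based viability; confirmation added three slower-growing patient lines.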
# astro = control astrocytes; experiment: as above; conditions: viability, ATP luminescence, 48 h; series mostly up to 45.9 µM
# In short: as §1
# [2] = at 45.9 µM (top of the series), tumour line B
# [3] = at 45.9 µM (top of the series), tumour line D
# [4] = at 46.1 µM (top of the series), tumour line C
# [5] = at 20 µM (top of the series), tumour line C
# [6] = at 21.2 µM (top of the series), tumour line B
# [7] = at 21.2 µM (top of the series), tumour line D
# [8] = at 21.3 µM (top of the series), tumour line A
# [9] = at 46 µM (top of the series), tumour line A
# [10] = at 99.2 µM (top of the series), tumour line C
# [11] = at 108 µM (top of the series), tumour line B
# On the % scale 0 is the no-effect control and ±100 the full control effect; potency means the concentration at half of the fitted maximal effect.
structure (smiles),measurement,setting,value
CN(C)[C@H](Cc1ccccc1)c1ccccc1,"activity, negative = cell killing",[1]; [2],-3.48%
same,"activity, negative = cell killing",[1]; [3],-20.8%
same,"activity, negative = cell killing",[1]; [4],-18.9%
same,Potency,[1]; tumour line A,20 µM (active)
same,Potency,astro,inactive
CC(=O)OCC(=O)[C@H]1CC[C@H]2[C@@H]3CC[C@H]4C[C@H](O)CC[C@]4(C)[C@H]3C(=O)C[C@]12C,"activity, negative = cell killing",[1]; [5],-20.2%
same,"activity, negative = cell killing",[1]; [6],-4.33%
same,"activity, negative = cell killing",[1]; [7],0.678%
same,"activity, negative = cell killing",[1]; [8],-6.64%
same,Potency,astro,inactive
Oc1ccc2c3c1O[C@H]1[C@@H](O)CC[C@@]4(O)[C@@H](C2)N(CC2CCC2)CC[C@]314,"activity, negative = cell killing",[1]; [2],-15.8%
same,"activity, negative = cell killing",[1]; [3],-17.2%
same,"activity, negative = cell killing",[1]; [9],7.3%
same,"activity, negative = cell killing",[1]; [4],-0.783%
same,Potency,astro,inactive
COc1ccc2c3c1O[C@H]1[C@@H](O)C=C[C@H]4[C@@H](C2)NCC[C@@]341,"activity, negative = cell killing",[1]; [2],-18.4%
same,"activity, negative = cell killing",[1]; [3],-17.8%
same,"activity, negative = cell killing",[1]; [4],-25.3%
same,"activity, negative = cell killing",[1]; [10],6.81%
same,"activity, negative = cell killing",[1]; [11],-9.55%
same,"activity, negative = cell killing","[1]; at 108 µM (top of the series), tumour line D",-1.54%
same,Potency,astro,inactive
CC1CCC(C(C)C)C(OC(=O)c2ccccc2N)C1 (configuration not stated),"activity, negative = cell killing",[1]; [4],13.8%
same,Potency,[1]; tumour line A,12.6 µM (active)
same,Potency,[1]; tumour line B,35.5 µM (active)
CC(C)(O)[C@@H]1[C@H]2OC(=O)[C@@H]1[C@]1(O)C[C@H]3O[C@]34C(=O)O[C@H]2[C@]14C,"activity, negative = cell killing",[1]; [2],-2.1% and -10.8%
same,"activity, negative = cell killing",[1]; [3],11.7% and -21%
same,"activity, negative = cell killing",[1]; [9],-37.4% and -27.2%
same,"activity, negative = cell killing",[1]; [4],-9.46% and -22%
same,Potency,astro,inactive
CC(=O)Oc1ccc2c3c1O[C@H]1[C@@H](OC(C)=O)C=C[C@H]4[C@@H](C2)N(C)CC[C@@]341,"activity, negative = cell killing",[1]; [2],1.1%
same,"activity, negative = cell killing",[1]; [3],-2.21%
same,"activity, negative = cell killing",[1]; [4],-13.5%
same,"activity, negative = cell killing",[1]; [10],-29.8%
same,"activity, negative = cell killing",[1]; [11],-14.9%
same,Potency,astro,inactive
N#CC(C#N)=Cc1cc(O)c(O)c(O)c1,"activity, negative = cell killing",[1]; [2],-27.1%
same,Potency,[1]; tumour line D,12.6 µM (active)
C[C@]12CCC(=O)C[C@@H]1CC[C@@H]1[C@@H]2CC[C@]2(C)[C@@H](O)CC[C@@H]12,"activity, negative = cell killing",[1]; [2],-19.9%
same,"activity, negative = cell killing",[1]; [3],-25.4%
same,"activity, negative = cell killing",[1]; [4],-25.5%
same,Potency,[1]; tumour line A,12.6 µM (active)
CCC1C(C)=NN=C(c2ccc(OC)c(OC)c2)c2cc(OC)c(OC)cc21 (configuration not stated),"activity, negative = cell killing",[1]; [2],-16.7%
same,"activity, negative = cell killing",[1]; [3],-19%
same,"activity, negative = cell killing",[1]; [4],-6.07%
O=S(=O)(O)c1cc(O)ccc1O,"activity, negative = cell killing",[1]; [5],0.614%
same,"activity, negative = cell killing",[1]; [6],-13.4%
same,"activity, negative = cell killing",[1]; [7],-2.62%
same,"activity, negative = cell killing",[1]; [8],-30%
same,Potency,astro,inactive
COC1=CC=C2[C@H]3Cc4ccc(OC)c5c4[C@@]2(CCN3C)[C@H]1O5,"activity, negative = cell killing",[1]; [5],-9.82%
same,"activity, negative = cell killing",[1]; [6],-2.9%
same,"activity, negative = cell killing",[1]; [7],-4.5%
same,"activity, negative = cell killing","[1]; at 91.6 µM (top of the series), tumour line B",-4.24%
same,"activity, negative = cell killing",[1]; [10],12%
same,Potency,[1]; tumour line A,35.5 µM (active)
same,Potency,[1]; tumour line D,35.5 µM (active)
same,Potency,astro,inactive
O=C1C2CC=CCC2C(=O)N1SC(Cl)(Cl)Cl (configuration not stated),"activity, negative = cell killing",[1]; [4],-4.36%
same,Potency,[1]; tumour line A,7.08 µM (active)
same,Potency,[1]; tumour line B,20 µM (active)
same,Potency,[1]; tumour line D,11.2 µM (active)
O=[N+]([O-])c1ccc(F)c([N+](=O)[O-])c1,"activity, negative = cell killing",[1]; [2],-29.6%
same,Potency,[1]; tumour line A,20 µM (active)
same,Potency,[1]; tumour line C,14.6 µM (active)
[O]=[Cd],"activity, negative = cell killing",[1]; [2],-6.73%
same,"activity, negative = cell killing",[1]; [3],0.985%
same,"activity, negative = cell killing",[1]; [9],-15%
same,"activity, negative = cell killing",[1]; [4],-5.34%
same,Potency,astro,inactive
Clc1ccc(Cl)cc1,"activity, negative = cell killing",[1]; [2],-3.79%
same,"activity, negative = cell killing",[1]; [3],-0.0641%
same,"activity, negative = cell killing",[1]; [9],-16.3%
same,"activity, negative = cell killing",[1]; [4],-0.658%
same,Potency,astro,inactive
ClC(Cl)(Cl)Cl,"activity, negative = cell killing",[1]; [2],-3.78%
same,"activity, negative = cell killing",[1]; [3],4.09%
same,"activity, negative = cell killing",[1]; [9],-14.3%
same,"activity, negative = cell killing",[1]; [4],-6.14%
same,Potency,astro,inactive
CC1(C)[C@H](C=C(Cl)Cl)[C@H]1C(=O)OCc1c(F)c(F)cc(F)c1F,"activity, negative = cell killing",[1]; [2],-3.56%
same,"activity, negative = cell killing",[1]; [3],-11.5%
same,"activity, negative = cell killing",[1]; [9],-26.8%
same,"activity, negative = cell killing",[1]; [4],-13.8%
same,Potency,astro,inactive
NCC[C@H](O)C(=O)N[C@@H]1C[C@H](N)[C@@H](O[C@H]2O[C@H](CN)[C@@H](O)[C@H](O)[C@H]2N)[C@H](O[C@@H]2O[C@H](CO)[C@@H](O)[C@H]2O)[C@H]1O,"activity, negative = cell killing",[1]; [5],-6.64%
same,"activity, negative = cell killing",[1]; [6],-8.33%
same,"activity, negative = cell killing",[1]; [7],-11.1%
same,"activity, negative = cell killing",[1]; [8],-21.7%
same,Potency,astro,inactive
CC(C)(C)c1cc(O)ccc1O,"activity, negative = cell killing",[1]; [3],-24.6%
same,"activity, negative = cell killing",[1]; [4],3.11%
CCCC(C)(COC(N)=O)COC(=O)NC1CC1 (configuration not stated),"activity, negative = cell killing",[1]; [2],-5.97%
same,"activity, negative = cell killing",[1]; [3],-18%
same,"activity, negative = cell killing",[1]; [9],-25.6%
same,"activity, negative = cell killing",[1]; [4],-16.6%
same,Potency,astro,inactive
